HT1080 IDH1KD tx – kills HT-1080 cells with IDH1 knockdown; HT-1080 IDH1 knockdown viability, ATP luminescence, 48 h; Potency, µM (titrated, usually from 46.1 µM), for inactives: at the top dose activity, negative = toxicity, hits mostly cytotoxic; hit rate 2% among 360,000;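 note: 0% = DMSO wells and -100% = cell-free medium wells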
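CellTiter-Glo luminescence after 48 h compound exposure at 37 degrees C of IDH1-knockdown HT-1080 cells in 5% FBS RPMI. %Activity scaled between DMSO wells and cell-free media wells, with curves fitted and assigned curve classes.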
KB-V1 cytotox – kills drug-selected multidrug resistant KB-V1 cells | KB-V1 MDR cells viability, CellTiter-Glo, 72 h | Potency, µM (titrated, usually from 46.1 µM), actives largely listed as cytotoxic | hit rate 3.4% among 400,000; note: nearly all actives have a fitted effect of over 60% in size
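Drug-selected KB-V1 cells, grown in DMEM lacking phenol red with 10% FBS, receive compound titrations; after three days at 37 degrees C, surviving cell ATP is quantified by CellTiter-Glo luminescence and responses normalized and curve-fitted.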
HT1080NT lethal – kills 2HG-producing HT-1080-NT fibrosarcoma cells. HT-1080-NT fibrosarcoma viability, CellTiter-Glo ATP luminescence, 48 h. Potency, µM (top dose mostly 46.1 µM), without a hit: top-dose activity, negative = less viability, hits mostly cytotoxic. hit rate 1.6% among 360,000. AID 686970;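 note: NT is the 2HG producing partner of a matched IDH1 knockdown line; 0% = DMSO-treated cells and -100% = media-only wells without cells; nearly all actives have a fitted effect of over 55% in size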
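A 48-hour cytotoxicity screen used HT-1080-NT cells plated 2 hours before compound delivery. ATP-based CellTiter-Glo luminescence measured viability, normalized to DMSO and no-cell controls.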
KB-3-1 tox – kills parental KB-3-1 adenocarcinoma cells | KB-3-1 viability, CellTiter-Glo ATP luminescence, 72 h | Potency, µM (series often up to 46.1 µM), most hits filed as cytotoxic | hit rate 1.4% among 400,000; note: nearly all actives have a fitted effect of over 60% in size
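72 h, 37 °C compound treatment of KB-3-1 parental cells; CellTiter-Glo added, 10 min, luminescence read. Data corrected against DMSO-only plates and normalized before curve fitting.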
The depositor's hits bear a star; i = inactive; ? = inconclusive; · = no result given; ! = not active in a repeat; [ ] = dose if it differs, or a comment. This is a sample that favours compounds with a hit; in the whole collection about 5.7% have one here. Calls come from the whole dose curve; as a rule, active = well fitted curve in the direction sought with a large enough effect; inconclusive = small, poorly fitted or top-dose-only effect, or another doubt; inactive = no such curve, though single readings can be large; an effect the other way counts as inactive or inconclusive. Unless noted, % is set by controls: 0 for no effect and ±100 for the full control effect; potency is the fitted concentration of half-maximal effect.

SMILES	HT1080 IDH1KD tx	KB-V1 cytotox	HT1080NT lethal	KB-3-1 tox
Cc1[nH]c2ccccc2c1/C=N/NC(=O)c1cc(-c2ccncc2)nc2ccccc12	4.6µM*	i	?	?
CC(C)C(=O)Nc1cccc(C(=O)Nc2nnc(C(F)(F)F)s2)c1	·	i	·	i
O=C(NC1CCCCC1)c1ccc2c(c1)N(Cc1ccc(Cl)cc1)C(=O)c1ccccc1S2(=O)=O	·	i	·	i
COc1ccc(-n2ncc3c(SCC(=O)N4CCN(c5ccccc5OC)CC4)ncnc32)cc1	-1%	9.2µM*	-3%	i
COc1cccc(NC(=S)NNC(=O)C(C)n2nc(C)c([N+](=O)[O-])c2C)c1 (stereo unspecified)	2%	i	-1%	i
CC(=O)c1sc2nc(-c3ccc(C)cc3)c3c(c2c1N)CCCC3	-22%	18µM*	-5%	i
COc1ccc(N2CC3=C(C2=O)C(c2ccc(Br)cc2)NC(=O)N3C)cc1 (stereo unspecified)	·	26µM*	·	i
Cc1ccc(C(=O)N/C(=C/c2ccc(-c3cccc([N+](=O)[O-])c3)o2)C(=O)NC(C)C)cc1	-10%	3.7µM*	0%	i
COc1cc(/C=C2\NC(=O)NC2=O)cc(Br)c1OC	3%	5.8µM*	0%	?
O=C(COC(=O)C1(c2ccccc2F)CCCC1)N1CCc2ccccc21	20%	i	12%	i
CCCCCn1c(=N)c(S(=O)(=O)c2ccccc2)cc2c(=O)n3ccccc3nc21	·	?	·	i
O=C(c1ccccc1F)N1CCN(Cc2cccc(Cl)c2)CC1	5%	21µM*	-3%	i
Cc1nn2c(C)c(C(=O)N3CCN(c4ccccc4)CC3)cnc2c1-c1ccccc1	·	i	·	i
CCCC(=O)N1CCN(c2nc3ccc(Br)cc3s2)CC1	?	i	?	?
CN(CC(=O)Nc1ccc(Cl)c(C(F)(F)F)c1)C(=O)c1cc(=O)[nH]c2ccccc12	-29%	i	-10%	i
O=C(CCc1ccc(S(=O)(=O)NCc2ccccc2)cc1)NCc1ccco1	16%	21µM*	-2%	i
CCN1C(Br)=CCc2ccccc21	·	?	·	i
O=c1[nH]ncc(NCCc2ccccc2)c1Cl	3%	8.2µM*	-1%	?
CCCCCCSc1ccc(-c2nc3cnccn3c2NC2CCCCC2)cc1	4%	?	1%	?
COc1ccc(Cl)cc1C(=O)NCc1nc(-c2cccc(C)c2)no1	·	i	·	i
COc1cc2c(c(OC)c1OC)-c1ccc(NC(=O)c3ccccc3)c(=O)cc1[C@@H](NC(C)=O)CC2	0%	i	0%	i
COc1ccc2c(c1)CCN=C2Cc1ccc(OC)c(OC)c1	?	?	-20%	i
COc1cccc(C(C)(O)c2nc(-c3cc(F)cc(F)c3)cs2)c1 (stereo unspecified)	?	i	23µM*	i
CCOC(=O)C1=C(CC)Nc2ccccc2N/C1=N\S(=O)(=O)c1ccc2ccccc2c1	15µM*	i	18µM*	i
O=C(Oc1ccccc1)c1cccc2cccnc12	4µM*	i	4µM*	i
SMILES	HT1080 IDH1KD tx	KB-V1 cytotox	HT1080NT lethal	KB-3-1 tox
COc1ccc2nc3oc(C(=O)N4CCN(c5cc(C)ccc5C)CC4)cc3cc2c1	·	i	·	i
CCOC(=O)C(O)C1CCc2c([nH]c3ccc(C)cc23)C1=O (stereo unspecified)	0%	18µM*	-7%	?
COc1ccc2[nH]c3c(N4CCC(O)(c5cccc(C(F)(F)F)c5)CC4)ncnc3c2c1	21µM*	18µM*	?	13µM*
COc1cccc(-c2cnc3c(NC=O)cc(-c4ccoc4)cn23)c1	-9%	?	-10%	i
COc1ccc(CNC(=O)CCc2nc3cccnc3n2Cc2ccccc2)cc1	·	i	·	i
Cc1nc2c(c(C)c1CCC(=O)N1CCN(c3ccccc3)CC1)c(=O)n(C)c(=O)n2C	·	i	·	i
CCCCn1c(=O)c2c(O)cc(=O)oc2c2ccccc21	7%	4.6µM*	1%	i
Cn1c2c(c3ccccc31)CCN(CCCCN1CCN(c3ccccc3)CC1)C2=O	?	5.8µM*	-14%	i
O=C(N/N=C/c1cc(Cl)cc([N+](=O)[O-])c1O)c1cccc(S(=O)(=O)N2CCOCC2)c1	?	?	16µM*	?
Cc1ccc(/C=N/NC(=O)CSc2nnc(-c3ccc(Cl)cc3)n2-c2ccc(Cl)cc2)o1	?	?	18µM*	?
COc1ccc(-n2c(CCC(=O)O)ccc2-c2ccccc2)c(OC)c1	·	i	·	i
Cn1nc(C(F)(F)F)c2cc(C(=O)Nc3ccc(F)cc3)sc21	-15%	i	-1%	i
Cc1ccc(CSCCNC(=O)C2CCN(S(=O)(=O)Cc3ccccc3)CC2)cc1	·	i	·	i
Cc1ccc(NC(=O)Cn2c(=O)c(C(F)(F)F)nc3ccccc32)c(C)c1	·	i	·	i
COc1cc2nc(NC3CCN(C)CC3)nc(NC3CCN(C)CC3)c2cc1OC	6%	·	3%	·
CC(=O)Nc1cc(-c2ccc(C(=O)N3CCOCC3)cc2)cn2c(-c3cccc(C(C)=O)c3)cnc12	-16%	i	-23%	i
Cc1ccnc2c1ccc1ccccc12	1%	i	1%	i
O=C(N/N=C/C(Br)=C\c1ccccc1)c1n[nH]c2c1CCC2	0.56µM*	?	0.32µM*	i
COCCCN=C1NN=C(c2cc(C)n(Cc3ccccc3Cl)c2C)CS1	7.3µM*	1.5µM*	4.6µM*	1.3µM*
CCOc1ccc2nc(NC(=O)CSc3nc(SC)ns3)sc2c1	6%	23µM*	11%	i
Cc1ccc(-c2nn(-c3ccccc3)cc2CNCc2ccccc2)cc1	23µM*	i	16µM*	?
CCC(C(=O)NCc1ccccc1Cl)n1nc(C)c2sc3ccccc3c2c1=O (stereo unspecified)	·	i	·	i
Cc1sc2nc3ccc(N4CCCCC4)nn3c(=O)c2c1C	3%[9.24 µM]	9.2µM*	-4%	i
COCCCNC(=O)c1ccc(Cn2c(=O)c3ccccc3n(Cc3c(C)cc(C)cc3C)c2=O)cc1	·	i	·	i
O=C(NCc1ccco1)C(c1ccccc1)N(CC1CCCO1)C(=O)Cn1nnc2ccccc21 (stereo unspecified)	0%	21µM*	-4%	i
CC(C)c1ccccc1NC(=O)C1CCCN(C(=O)c2ccc(Cl)cc2)C1 (stereo unspecified)	2%	?	3%	?
CCCCn1c(NC(=O)CC)c(C#N)c2nc3ccccc3nc21	15%	i	8%	i
CCN(CC)c1nc(C#N)cc(-c2ccc(OC)cc2)n1	?	5.8µM*	?	7.3µM*
COc1ccccc1CNC(=O)c1[nH]c(C)c(C(C)=O)c1C	8%	i	0%	i
COC(=O)c1c(NC(=S)NN2CCN(C)CC2)sc2c1CCC(C)C2 (stereo unspecified)	16µM*	?	18µM*	?
